Here are results for 40 molecules from PubChem BioAssay (Tox21).

Records with an inconclusive call do not appear. Calls of active or inactive are those of the source. Calls come from the whole dose curve; as a rule, active = well fitted cell-killing curve with a large enough effect in the repeat runs; inconclusive = weak or mixed curves, or effect the other way; inactive = no such curve, though single readings can be large or run the other way.
% is set by controls: 0 for no effect and ±100 for the full control effect; potency is the fitted concentration of half-maximal effect.

The test is described as follows: qHTS assay for identifying genotoxic compounds that show differential cytotoxicity against isogenic chicken DT40 cell lines with known DNA damage response pathways - Rev3 mutant cell line (AID 743014). Note: nearly all actives have a fitted effect of over 55% in size. The settings on record: chicken DT40 Rev3-/- viability, CellTiter-Glo, 40 h; series mostly up to 68.4 µM; activity, negative = cytotoxicity: at the top concentration. From the text: National Center for Advancing Translational Sciences [NCATS]
NIH Chemical Genomics Center [NCGC]
U.S. Environmental Protection Agency [EPA]
National Institutes of Environmental Health Sciences [NIEHS]
National Toxicology Program [NTP]
U.S. Food and Drug Administration [FDA]
DNA repair pathways play a critical role in cellular homeostasis by repairing DNA damage induced by endogenous processes and xenobiotics. Isogenic chicken DT40 cell lines deficient in different DNA repair pathways can be used to identify genotoxic compounds and aid in characterizing the nature of the DNA damage induced. Two DNA repair-deficient cell lines with disrupted genes, Rad54/Ku70 or Rev3, were used to screen the Tox21 10K compound library. Possible genotoxicity was based on the presence of a significant increase in cytotoxicity in one or more of the DNA repair-deficient cell lines compared to that observed in the parental DNA repair-proficient cell line. CellTiter Glo viability assay (Promega, Madison, WI) was used to measure cell viability in these cells after compound treatment. This assay includes the data from the Rev3 mutant cell line.
Tox21 Assay Protocol Summary:
300 DT40 mutant cells in 5 uL/well were dispensed into white, solid-bottom 1536-well plates using a Multidrop Combi (ThermoFisher Scientific, Waltham, MA) dispenser. After the assay plates were incubated at 37 C/5% CO2 for approximately 0.5 hour, 23 nL of compounds dissolved in DMSO, positive controls or DMSO only was transferred into the assay plate by a pintool work station (Kalypsys, San Diego, CA). The assay plates were incubated at 37 C/5% CO2 for 40 hours. After 5 uL per well of CellTiter-Glo reagent was added into each well of the assay plates, the plates were incubated for 30 min at room temperature and the luminescence intensity of the plates was measured using a ViewLux (PerkinElmer, Shelton, CT) plate reader.
On to `[O]=[Bi][O][Bi]=[O]`, for which the “activity, negative = cytotoxicity” value is -0.787% (inactive). On the same count and under the same terms, for `CN1CC(O)c2cc(N=NC(N)=O)c(O)cc21` (stereo not given) the value was -10.3% (inactive); for `C=CCSSSCC=C`, 10% (inactive). The same measure, in the same setting: for `CCCC(=O)Nc1c(I)cc(I)c(CC(CC)C(=O)O)c1I` (stereo not given) the value was 29.5% (inactive); for `C[C@]12C=CC(=O)C=C1CC[C@@H]1[C@@H]2[C@@H](O)C[C@@]2(C)[C@H]1CC[C@]2(O)C(=O)COC(=O)CCC(=O)O`, -9.23% (inactive). Regarding `Clc1cc(Cl)c(OCC#CI)cc1Cl`, the Potency is 2.98 µM (active). Regarding `CN=C(NC)NCc1ccccc1`, the “activity, negative = cytotoxicity” value is 1.65% (inactive). On to `CC[C@]1(O)CC2CN(CCc3c([nH]c4ccccc34)[C@@](C(=O)OC)(c3cc4c(cc3OC)N(C)[C@H]3[C@@](O)(C(N)=O)[C@H](O)[C@]5(CC)C=CCN6CC[C@]43[C@@H]65)C2)C1` (stereo not given in full), for which the Potency was 0.0531 µM (active). The same measure, in the same setting: the value for `COc1ccc(C2NC(=S)N3C(c4ccc(OC)c(OC)c4)NC(=S)N23)cc1OC` (stereo not given) was 0.0106 µM (active). Take `CN1CCc2c(c3ccccc3n2Cc2ccccc2)C1`: the “activity, negative = cytotoxicity” value was 0.0417% [at 31.4 µM] (inactive).

Turning to `COC(=O)CC[C@H](N)C(=O)O`, the “activity, negative = cytotoxicity” value is 9.74% (inactive).

For the molecule `C=C(NC(=O)C(=C)NC(=O)c1csc(C2=N[C@@H]3c4csc(n4)[C@H]4NC(=O)c5csc(n5)[C@H]([C@](C)(O)[C@@H](C)O)NC(=O)[C@H]5CSC(=N5)C(=CC)NC(=O)C([C@@H](C)O)NC(=O)c5csc(n5)[C@]3(CC2)NC(=O)[C@H](C)NC(=O)C(=C)NC(=O)[C@H](C)NC(=O)C([C@@H](C)CC)NC2C=Cc3c([C@H](C)O)cc(nc3C2O)C(=O)O[C@@H]4C)n1)C(N)=O` (stereo not given in full), the Potency is 3.2 µM (active). Still for that read-out and setting: for `CCCC1([C@H](O)C/C=C/[C@H]2[C@H](O)CC(=O)[C@@H]2CCCCCCC(=O)OC)CCC1` the value was 23.7 µM (active).

For `COc1c(O[C@@H]2O[C@H](CO)[C@@H](O)[C@H](O)[C@H]2O)cc2c(c1OC)-c1ccc(SC)c(=O)cc1[C@@H](NC(C)=O)CC2`, the “activity, negative = cytotoxicity” value was 2.76% [at 31.4 µM] (inactive). On the same count and under the same terms, for `CCCCCCCCCCCCCCCCCCCCCCO` the value was -3.25% (inactive). Turning to `CO[C@H]1C=CO[C@@]2(C)Oc3c(C)c(O)c4c(O)c(c5c(nc6cc(C)ccn65)c4c3C2=O)NC(=O)/C(C)=C\C=C[C@H](C)[C@H](O)[C@@H](C)[C@@H](O)[C@@H](C)[C@H](OC(C)=O)[C@@H]1C`, the Potency is 23.7 µM (active). `O=C(O)c1cccc(/C=C2/C[C@@H]3[C@@H](/C=C/[C@@H](O)C4CCCCC4)[C@H](O)C[C@@H]3O2)c1`: the “activity, negative = cytotoxicity” value was 3.87% (inactive).

For the molecule `Nc1nc(=O)n([C@@H]2CS[C@H](CO)O2)cc1F`, the “activity, negative = cytotoxicity” value was 6.22% (inactive). Same read-out and setting: the value for `CCCCCCCCCCCCCCCC(=O)OC[C@@H](NC(=O)C(Cl)Cl)[C@H](O)c1ccc([N+](=O)[O-])cc1` was 3.55% (inactive). `CN1CCN(CCCN2c3ccccc3Sc3ccccc32)CC1`: the Potency was 11.9 µM (active).

As to `CS(=O)(=O)OCCCNCCCOS(C)(=O)=O`, the “activity, negative = cytotoxicity” value is 4.68% (inactive).

As for `COc1ccc(C(=O)Nc2ccccc2CCC2CCCCN2C)cc1` (stereo not given), the “activity, negative = cytotoxicity” value is -14.6% (inactive). Same read-out and setting: for `CC(C(=O)O)c1ccc(N2Cc3ccccc3C2=O)cc1` (stereo not given) the value was -5.9% (inactive); for `O=c1[nH]cnc2[nH]cc(CN3CCCCC3)c12`, 6.55% (inactive). Still for that read-out and setting: for `NC(=O)c1ccc[n+]([C@@H]2O[C@H](COP(=O)([O-])OP(=O)(O)OC[C@H]3O[C@@H](n4cnc5c(N)ncnc54)[C@H](O)[C@@H]3O)[C@@H](O)[C@H]2O)c1` the value was 14.4% [at 31.4 µM] (inactive); for `CN1c2c(nc(N)[nH]c2=O)NCC1CNc1ccc(C(=O)NC(CCC(=O)O)C(=O)O)cc1` (stereo not given), 4.79% (inactive); for `CO/N=C(\C(=O)N[C@@H]1C(=O)N2C(C(=O)O)=C(CSC(=O)c3ccco3)CS[C@H]12)c1csc(N)n1`, 0.149% (inactive).

Regarding `Cn1nnnc1SCC1=C(C(=O)O)N2C(=O)[C@@H](NC(=O)[C@H](OC=O)c3ccccc3)[C@H]2SC1`, the “activity, negative = cytotoxicity” value was 5.14% (inactive). Still for that read-out and setting: the value for `CC(C)CN(C[C@@H](O)[C@H](Cc1ccccc1)NC(=O)O[C@H]1CO[C@H]2OCC[C@H]21)S(=O)(=O)c1ccc(N)cc1` was 4.38% (inactive); that for `OC(CN1CCCCC1)c1cc(-c2ccccc2)on1` (stereo not given) was -1.43% (inactive). As for `CC1=C(/C=C/C(C)=C/C=C/C(C)=C/C=C/C=C(C)/C=C/C=C(C)/C=C/C2=C(C)C[C@@H](O)CC2(C)C)C(C)(C)C[C@H](O)C1`, the Potency was 13.3 µM (active). For `CO[C@H]1C[C@@H]2CC[C@@H](C)[C@@](O)(O2)C(=O)C(=O)N2CCCC[C@H]2C(=O)O[C@H]([C@H](C)C[C@@H]2CC[C@@H](OCCO)[C@H](OC)C2)CC(=O)[C@H](C)/C=C(\C)[C@@H](O)[C@@H](OC)C(=O)[C@H](C)C[C@H](C)/C=C/C=C/C=C/1C`, the Potency is 0.0075 µM (active). Same read-out and setting: the value for `O=S(=O)(O)c1cc(O)c2c(N=Nc3ccc(Nc4ccccc4)c4c(S(=O)(=O)O)cccc34)cc(S(=O)(=O)O)cc2c1` was 11.9 µM (active); that for `Cc1ccc(C2(O)CCN(CCCC(=O)c3ccc(F)cc3)CC2)cc1` was 11.9 µM (active). Regarding `CC1(C)S[C@@H]2[C@H](NC(=O)[C@H](NC(=O)N3CCN(S(C)(=O)=O)C3=O)c3ccccc3)C(=O)N2[C@H]1C(=O)O`, the “activity, negative = cytotoxicity” value was 2.26% (inactive).

Take `CCCc1nc(C(C)(C)O)c(C(=O)OCc2oc(=O)oc2C)n1Cc1ccc(-c2ccccc2-c2nn[nH]n2)cc1`: the “activity, negative = cytotoxicity” value is -1.51% (inactive). On the same count and under the same terms, the value for `O=C1NCCN1c1ncc([N+](=O)[O-])s1` was 7.17% [at 31.4 µM] (inactive); that for `FCOC(C(F)(F)F)C(F)(F)F` was 15.2% (inactive). The same measure, in the same setting: the value for `O=c1oc2cc(O)ccc2s1` was 8.74% (inactive). Turning to `CC[C@@]1(O)C[C@H](O[C@H]2C[C@H](N(C)C)[C@H](O[C@H]3C[C@H](O)[C@H](O[C@H]4CCC(=O)[C@H](C)O4)[C@H](C)O3)[C@H](C)O2)c2c(cc3c(c2O)C(=O)c2c(O)cccc2C3=O)[C@H]1C(=O)OC`, the Potency is 0.0531 µM (active).
